# PubChem BioAssay AID1159580 (chemical genetic matrix, 2015)
# The whole screen tested about 5,500 compounds, of which about 2,000 (36%) were called active. Inconclusive results (about 18%) are left out. The list shows a part of the results. Values without a mark were called inactive. Cut-off read from the data, not from the text of the source: active = normalized growth mostly below about 0.91 (no sharp cut-off); inconclusive = no clear call, values can overlap the other calls; inactive = mostly above about 0.92.
# Assay: chemical genetic growth profiling, strain panel (AID 1159580);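 note: tested at 20 µM; growth read once vehicle control cultures reached saturation at 30 °C; 1 = growth at the plate median or of vehicle wells; lower values mean less growth of the strain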
# Details: growth OD
# [1] = S. cerevisiae deletion strains, locus YCL061C, strain MRC1, active compounds read low
smiles,measurement,setting,value
Cc1c(Cl)cccc1SCC(=O)O,normalized growth,"S. cerevisiae deletion strains, locus YAL013W, strain DEP1, active compounds read low",0.944
same,normalized growth,"S. cerevisiae deletion strains, locus YBR229C, strain ROT2, active compounds read low",0.958
same,normalized growth,[1],0.989
same,normalized growth,"S. cerevisiae deletion strains, locus YDL101C, strain DUN1, active compounds read low",0.973
same,normalized growth,"S. cerevisiae deletion strains, locus YDL134C, strain PPH21, active compounds read low",1.01
same,normalized growth,"S. cerevisiae deletion strains, locus YDR150W, strain NUM1, active compounds read low",0.926
same,normalized growth,"S. cerevisiae deletion strains, locus YEL061C, strain CIN8, active compounds read low",0.977
same,normalized growth,"S. cerevisiae deletion strains, locus YGR078C, strain PAC10, active compounds read low",0.964
same,normalized growth,"S. cerevisiae deletion strains, locus YHR030C, strain SLT2, active compounds read low",1.06
same,normalized growth,"S. cerevisiae deletion strains, locus YHR087W, strain rtc3, active compounds read low",0.984
same,normalized growth,"S. cerevisiae deletion strains, locus YJR043C, strain POL32, active compounds read low",0.973
same,normalized growth,"S. cerevisiae deletion strains, locus YJR075W, strain HOC1, active compounds read low",0.937
same,normalized growth,"S. cerevisiae deletion strains, locus YKL190W, strain CNB1, active compounds read low",1.01
same,normalized growth,"S. cerevisiae deletion strains, locus YLR039C, strain RIC1, active compounds read low",1
same,normalized growth,"S. cerevisiae deletion strains, locus YLR058C, strain SHM2 (second series), active compounds read low",0.967
same,normalized growth,"S. cerevisiae deletion strains, locus YLR085C, strain ARP6, active compounds read low",1.03
same,normalized growth,"S. cerevisiae deletion strains, locus YLR262C, strain YPT6, active compounds read low",0.995
same,normalized growth,"S. cerevisiae deletion strains, locus YML094W, strain GIM5, active compounds read low",0.997
same,normalized growth,"S. cerevisiae deletion strains, locus YMR219W, strain ESC1, active compounds read low",0.945 (active)
same,normalized growth,"S. cerevisiae deletion strains, locus YMR263W, strain SAP30, active compounds read low",0.941
same,normalized growth,"S. cerevisiae deletion strains, locus YNL153C, strain GIM3, active compounds read low",0.942
same,normalized growth,"S. cerevisiae deletion strains, locus YNL298W, strain CLA4 (second series), active compounds read low",1.02
same,normalized growth,"S. cerevisiae deletion strains, locus YNL322C, strain KRE1, active compounds read low",0.944
same,normalized growth,"S. cerevisiae deletion strains, locus YNR030W, strain Alg12, active compounds read low",1
same,normalized growth,"S. cerevisiae deletion strains, locus YPL055C, strain LGE1, active compounds read low",0.837
same,normalized growth,"S. cerevisiae deletion strains, locus YPL241C, strain CIN2, active compounds read low",1
same,normalized growth,"S. cerevisiae deletion strains, locus YPR135W, strain CTF4, active compounds read low",1.06
same,normalized growth,"S. cerevisiae strains, strain wild type, active compounds read low",1.01
Cc1cccc(Nc2cc(Cl)nc(SCC(=O)O)n2)c1C,normalized growth,"S. cerevisiae deletion strains, locus YAL021C, strain ccr4, active compounds read low",0.932
same,normalized growth,"S. cerevisiae deletion strains, locus YAL026C, strain drs2, active compounds read low",1.01
same,normalized growth,"S. cerevisiae deletion strains, locus YAL030W, strain snc1, active compounds read low",1
same,normalized growth,"S. cerevisiae deletion strains, locus YBL061C, strain skt5, active compounds read low",0.999
same,normalized growth,"S. cerevisiae deletion strains, locus YBR009C, strain hhf1, active compounds read low",1.06
same,normalized growth,"S. cerevisiae deletion strains, locus YBR023C, strain chs3, active compounds read low",1
same,normalized growth,"S. cerevisiae deletion strains, locus YBR171W, strain sec66, active compounds read low",0.988
same,normalized growth,"S. cerevisiae deletion strains, locus YBR231C, strain swc5, active compounds read low",1.01
same,normalized growth,"S. cerevisiae deletion strains, locus YBR279W, strain paf1, active compounds read low",1.01
same,normalized growth,"S. cerevisiae deletion strains, locus YCL011C, strain gbp2, active compounds read low",0.987
same,normalized growth,"S. cerevisiae deletion strains, locus YCL016C, strain dcc1, active compounds read low",1.01
same,normalized growth,[1],0.984
same,normalized growth,"S. cerevisiae deletion strains, locus YCL069W, strain vba3, active compounds read low",0.99
same,normalized growth,"S. cerevisiae deletion strains, locus YCR088W, strain abp1, active compounds read low",0.988
same,normalized growth,"S. cerevisiae deletion strains, locus YDL005C, strain med2, active compounds read low",0.99
same,normalized growth,"S. cerevisiae deletion strains, locus YDL040C, strain nat1, active compounds read low",0.996
same,normalized growth,"S. cerevisiae deletion strains, locus YDR001C, strain nth1, active compounds read low",0.984
same,normalized growth,"S. cerevisiae deletion strains, locus YDR069C, strain doa4, active compounds read low",0.998
same,normalized growth,"S. cerevisiae deletion strains, locus YDR137W, strain rgp1, active compounds read low",0.934
same,normalized growth,"S. cerevisiae deletion strains, locus YDR159W, strain sac3, active compounds read low",1.03
same,normalized growth,"S. cerevisiae deletion strains, locus YDR195W, strain ref2",0.987
same,normalized growth,"S. cerevisiae deletion strains, locus YDR297W, strain sur2, active compounds read low",0.991
same,normalized growth,"S. cerevisiae deletion strains, locus YDR334W, strain swr1, active compounds read low",0.969
same,normalized growth,"S. cerevisiae deletion strains, locus YDR335W, strain msn5, active compounds read low",0.996
same,normalized growth,"S. cerevisiae deletion strains, locus YDR392W, strain spt3, active compounds read low",0.965
same,normalized growth,"S. cerevisiae deletion strains, locus YEL003W, strain gim4, active compounds read low",0.999
same,normalized growth,"S. cerevisiae deletion strains, locus YEL037C, strain rad23, active compounds read low",0.999
same,normalized growth,"S. cerevisiae deletion strains, locus YEL061C, strain CIN8 (second series), active compounds read low",0.991
same,normalized growth,"S. cerevisiae deletion strains, locus YER015W, strain faa2, active compounds read low",1.02
same,normalized growth,"S. cerevisiae deletion strains, locus YER016W, strain bim1, active compounds read low",1.01
same,normalized growth,"S. cerevisiae deletion strains, locus YER111C, strain swi4, active compounds read low",1.01
same,normalized growth,"S. cerevisiae deletion strains, locus YER155C, strain BEM2 (second series), active compounds read low",1.04
same,normalized growth,"S. cerevisiae deletion strains, locus YFR010W, strain ubp6, active compounds read low",1
same,normalized growth,"S. cerevisiae deletion strains, locus YGL167C, strain pmr1, active compounds read low",0.997
same,normalized growth,"S. cerevisiae deletion strains, locus YGL173C, strain kem1, active compounds read low",1
same,normalized growth,"S. cerevisiae deletion strains, locus YGL227W, strain vid30, active compounds read low",1
same,normalized growth,"S. cerevisiae deletion strains, locus YGL240W, strain doc1, active compounds read low",1.03
same,normalized growth,"S. cerevisiae deletion strains, locus YGL253W, strain hxk2, active compounds read low",1.01
same,normalized growth,"S. cerevisiae deletion strains, locus YHR013C, strain ard1, active compounds read low",0.977
same,normalized growth,"S. cerevisiae deletion strains, locus YHR027C, strain rpn1, active compounds read low",0.987
same,normalized growth,"S. cerevisiae deletion strains, locus YHR142W, strain chs7, active compounds read low",0.936
same,normalized growth,"S. cerevisiae deletion strains, locus YJL092W, strain hpr5, active compounds read low",0.983
same,normalized growth,"S. cerevisiae deletion strains, locus YJL095W, strain BCK1 (second series), active compounds read low",0.987
same,normalized growth,"S. cerevisiae deletion strains, locus YJL115W, strain asf1, active compounds read low",0.98
same,normalized growth,"S. cerevisiae deletion strains, locus YJL129C, strain trk1, active compounds read low",0.986
same,normalized growth,"S. cerevisiae deletion strains, locus YJL154C, strain vps35, active compounds read low",0.992
same,normalized growth,"S. cerevisiae deletion strains, locus YJL164C, strain tpk1, active compounds read low",0.978
same,normalized growth,"S. cerevisiae deletion strains, locus YJL166W, strain qcr8, active compounds read low",1.01
same,normalized growth,"S. cerevisiae deletion strains, locus YJL187C, strain SWE1, active compounds read low",0.996
same,normalized growth,"S. cerevisiae deletion strains, locus YKL160W, strain elf1, active compounds read low",0.955
same,normalized growth,"S. cerevisiae deletion strains, locus YKR026C, strain gcn3, active compounds read low",0.988
same,normalized growth,"S. cerevisiae deletion strains, locus YKR091W, strain srl3, active compounds read low",0.989
same,normalized growth,"S. cerevisiae deletion strains, locus YLL001W, strain dnm1, active compounds read low",1
same,normalized growth,"S. cerevisiae deletion strains, locus YLL026W, active compounds read low",0.992
same,normalized growth,"S. cerevisiae deletion strains, locus YLL041C, strain sdh2, active compounds read low",0.99
same,normalized growth,"S. cerevisiae deletion strains, locus YLR027C, strain aat2, active compounds read low",0.993
same,normalized growth,"S. cerevisiae deletion strains, locus YLR221C, strain rsa3, active compounds read low",0.997
same,normalized growth,"S. cerevisiae deletion strains, locus YLR258W, strain gsy2, active compounds read low",1.01
same,normalized growth,"S. cerevisiae deletion strains, locus YLR262C, strain YPT6 (second series), active compounds read low",0.962
same,normalized growth,"S. cerevisiae deletion strains, locus YLR320W, strain mms22, active compounds read low",0.989
same,normalized growth,"S. cerevisiae deletion strains, locus YLR342W, strain FKS1, active compounds read low",1
same,normalized growth,"S. cerevisiae deletion strains, locus YLR357W, strain rsc2, active compounds read low",1.02
same,normalized growth,"S. cerevisiae deletion strains, locus YLR370C, strain arc18, active compounds read low",0.992
same,normalized growth,"S. cerevisiae deletion strains, locus YLR384C, strain iki3, active compounds read low",0.998
same,normalized growth,"S. cerevisiae deletion strains, locus YML120C, strain ndi1, active compounds read low",0.986
same,normalized growth,"S. cerevisiae deletion strains, locus YMR058W, strain fet3, active compounds read low",0.983
same,normalized growth,"S. cerevisiae deletion strains, locus YMR125W, strain sto1, active compounds read low",0.988
same,normalized growth,"S. cerevisiae deletion strains, locus YMR129W, active compounds read low",0.973
same,normalized growth,"S. cerevisiae deletion strains, locus YMR205C, strain PFK2, active compounds read low",1.05
same,normalized growth,"S. cerevisiae deletion strains, locus YMR231W, strain pep5, active compounds read low",0.992
same,normalized growth,"S. cerevisiae deletion strains, locus YNL071W, strain lat1, active compounds read low",0.985
same,normalized growth,"S. cerevisiae deletion strains, locus YNL209W, strain ssb2, active compounds read low",0.993
same,normalized growth,"S. cerevisiae deletion strains, locus YNL248C, strain rpa49, active compounds read low",0.933
same,normalized growth,"S. cerevisiae deletion strains, locus YNL322C, strain KRE1 (second series), active compounds read low",0.996
same,normalized growth,"S. cerevisiae deletion strains, locus YNR049C, strain mso1, active compounds read low",0.988
same,normalized growth,"S. cerevisiae deletion strains, locus YOR001W, strain rrp6, active compounds read low",0.974
same,normalized growth,"S. cerevisiae deletion strains, locus YOR070C, strain gyp1, active compounds read low",1
same,normalized growth,"S. cerevisiae deletion strains, locus YOR080W, strain dia2, active compounds read low",1.02
same,normalized growth,"S. cerevisiae deletion strains, locus YOR083W, strain WHI5, active compounds read low",0.942
same,normalized growth,"S. cerevisiae deletion strains, locus YOR106W, strain vam3, active compounds read low",0.946
same,normalized growth,"S. cerevisiae deletion strains, locus YOR265W, strain rbl2, active compounds read low",0.992
same,normalized growth,"S. cerevisiae deletion strains, locus YOR270C, strain vph1, active compounds read low",0.972
same,normalized growth,"S. cerevisiae deletion strains, locus YOR290C, strain snf2, active compounds read low",0.976
same,normalized growth,"S. cerevisiae deletion strains, locus YPL051W, strain arl3, active compounds read low",0.974
same,normalized growth,"S. cerevisiae deletion strains, locus YPL078C, strain atp4, active compounds read low",0.925
same,normalized growth,"S. cerevisiae deletion strains, locus YPL106C, strain sse1, active compounds read low",1.01
same,normalized growth,"S. cerevisiae deletion strains, locus YPL240C, strain hsp82, active compounds read low",0.978
